GALR2 blocker: GALR2 (human) receptor antagonism; O43603; GALR2-expressing cells, antagonist mode; inhibition, % at 4 µM; 140,000 compounds, 0.39% hits; AID 828; in the data active means inhibition above about 27%;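 further: cells stimulated with galanin 1-16 at roughly its EC80; 0% = agonist challenge control and 100% = basal control without agonist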
Target sequence (O43603 whole entry, looked up): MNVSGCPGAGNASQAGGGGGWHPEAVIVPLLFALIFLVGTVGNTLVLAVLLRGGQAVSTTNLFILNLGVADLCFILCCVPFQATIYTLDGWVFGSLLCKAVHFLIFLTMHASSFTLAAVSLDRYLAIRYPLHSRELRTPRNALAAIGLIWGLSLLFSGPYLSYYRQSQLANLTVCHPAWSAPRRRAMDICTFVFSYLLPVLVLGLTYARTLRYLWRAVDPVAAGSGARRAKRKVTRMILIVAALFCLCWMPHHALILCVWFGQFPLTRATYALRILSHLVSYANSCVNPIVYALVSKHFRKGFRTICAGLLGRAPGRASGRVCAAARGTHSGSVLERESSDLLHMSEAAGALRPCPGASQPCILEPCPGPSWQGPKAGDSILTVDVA
MRP reversal: compounds reversing MRP-mediated drug resistance; H69AR cells + 2 uM doxorubicin, CellTiter-Glo, 72 h; differential viability (reversal), % at 10 µM; 85,000 compounds, 0.04% hits;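 active means viability drop by adding the cancer drug above about 55%, with treated viability meeting a 40% cutoff, limit read from the data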;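 further: viability without doxorubicin minus viability with 2 µM doxorubicin for each compound; larger differential means the compound sensitizes cells more to doxorubicin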
GALR2 agonist: agonists of human galanin receptor 2 (GALR2); O43603; GALR2-expressing cells, agonist activation read-out; activation, % (concentration not given with the values); 140,000 compounds, 0.48% hits; AID 803; in the data active means activation above about 5%, passing the limit was not always enough;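 further: 0% = vehicle buffer wells and 100% = reference agonist at full effect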
MRP-1 activ: activates MRP-1; 140,000 compounds, 0.61% hits; viability increase, % at 10 µM; H69AR cells + doxorubicin, viability rescue, CellTiter-Glo;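 active means viability gain under doxorubicin at or above a set limit, the compound median plus 3 SD, cut at about 4.7% in these data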;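 further: MRP-1 overexpressing cells given doxorubicin 25 µM after compound pretreatment; 18-22 h compound pretreatment then 72 h with doxorubicin before readout; 0% = doxorubicin-only wells and 100% = vehicle-treated cells without doxorubicin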
S1P2 antag: blocks the human S1P2 receptor | 97,000 compounds, 0.21% hits | cell-based S1P2 antagonist assay, inhibition at 5 uM | O95136 | AID 736 | inhibition, % at 5 µM; in the data active means inhibition above about 45%;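 further: CRE beta-lactamase reporter cells expressing human S1P2 stimulated with S1P; 0% = agonist at EC80 alone and 100% = agonist plus reference antagonist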
S1P2 agonist: activates the human S1P2 receptor; S1P2-expressing cell line, agonist reporter read-out; AID 729; 97,000 compounds, 0.46% hits; O95136; activation, % at 4.5 µM; in the data active means activation above about 16%;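 further: 0% = vehicle low control and 100% = maximal reference agonist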
Starred values were filed as active, the others as inactive; . = not tested or not shown. Sampled rows, rich in hits. Any-hit rate of the full collection: about 1.7%.

SMILES | GALR2 blocker | MRP reversal | GALR2 agonist | MRP-1 activ | S1P2 antag | S1P2 agonist
Cc1cc(C(=O)CN2C(=O)c3ccccc3C2=O)c(C)n1Cc1cccs1 | -6 | 3 | -1 | -2 | -3 | 27*
CC(C)(C)C1C=C(Sc2ccccc2)C(=O)O1 (configuration not stated) | 8 | . | 0 | -5 | . | .
C=CCNC(=O)C(=O)NCCOc1ccccc1Cl | 3 | . | -2 | -2 | . | .
O=c1oc2ccccc2cc1N1CCOCC1 | 9 | . | 0 | 0 | . | .
CCN1/C(=C/c2ccc3ccccc3[n+]2CC)C=Cc2ccccc21 | 24 | 0 | 0 | -3 | 81* | -2
Cc1ccc(Cn2ccc(=O)c(OCc3c(Cl)cccc3Cl)c2C)cc1 | -13 | 16 | -2 | -3 | -18 | -4
Cc1ccc2nc(NNC(=O)c3ccc(S(=O)(=O)N4CCc5ccccc5C4)cc3)sc2c1 | -3 | . | -3 | -3 | . | .
Cc1cccn2c(=O)c(/C=C(\C#N)C(=O)NC3CCS(=O)(=O)C3)c(N3CCC(C(N)=O)CC3)nc12 (configuration not stated) | -4 | . | 6.3* | 0 | . | .
O=[N+]([O-])c1c(NCCCO)cc(Sc2ccc(Cl)cc2)c2nonc12 | 8 | . | 5.0* | -5 | . | .
Cc1nc(Oc2ccc(S(=O)(=O)N3CCOCC3)cc2Cl)c2c3c(sc2n1)CCCC3 | -20 | . | 1 | -3 | . | .
CCCC/C(C)=N/NC(=O)c1cn(-c2ccccc2)nc1-c1ccccc1 | -5 | . | -1 | 0 | . | .
Cc1oc(-c2ccccc2F)nc1CN1CCC(C(=O)NCCC2=CCCCC2)CC1 | -3 | 2 | -1 | -2 | 4 | -6
CCNc1oc(-c2cccc3ccccc23)nc1C#N | 0 | 7 | 2 | 7.3* | -3 | 4
CCOC(=O)c1sc(C)c2c1NC1(CCCCC1)NC2=O | -2 | -1 | 19* | -3 | -45 | 17*
N#C/C(=C\c1c[nH]c2ccccc12)C(=O)Nc1ncc(Cc2ccc(Cl)cc2Cl)s1 | -10 | . | 6.4* | -7 | . | .
O=C(CCNC(=O)Cn1ccc2ccccc2c1=O)NCCc1ccccc1Cl | -1 | . | -4 | 5.1* | . | .
Cn1nnnc1Sc1nc(-c2cccnc2)nc2ccccc12 | . | 0 | . | . | . | .
C=CCc1c(C)nc(-c2ccccc2)nc1N/N=C(\C)c1ccccc1 | -13 | . | -1 | 5.5* | . | .
COC(=O)c1ccc(NC(=O)COc2ccc(C3C(C#N)=C(N)Oc4c3ccc3ccccc43)cc2OC)cc1 (configuration not stated) | 11 | . | -1 | -4 | 63* | -7
COc1ccc(-n2c(C)cc(-c3csc(NC(=O)c4ccc(S(=O)(=O)N(C)C)cc4)n3)c2C)cc1 | 16 | . | -1 | -3 | . | .
CCOC(=O)N1C2C=C(C)[C@@H]2[C@@H]2CC(=O)N21 (some centres not stated) | 5 | . | 0 | 0 | . | .
CCOc1ccc(OCC)c(S(=O)(=O)NNC(=O)c2c(C)nc3ccccn23)c1 | 3 | . | 1 | -3 | . | .
COc1ccc(CCn2c(N)c(C(=O)NCc3ccco3)c3nc4ccccc4nc32)cc1 | 4 | . | 1 | -5 | . | .
CCSc1cc(N2CCCC2)nc(-c2ccccc2Cl)n1 | -5 | . | 0 | -2 | . | .
Cc1ccccc1N1CCN(C2=NC(=O)/C(=C/c3cn[nH]c3-c3ccccc3)S2)CC1 | 4 | . | -2 | -3 | . | .
SMILES | GALR2 blocker | MRP reversal | GALR2 agonist | MRP-1 activ | S1P2 antag | S1P2 agonist
CCn1nc(C)c(NC(=O)/C=C/c2ccc(OC)c(COc3ccc(Cl)cc3Br)c2)c1C | -8 | 12 | -1 | 7.2* | 3 | 0
O=C(O)c1cccc(N2C(=O)C3CC=CCC3C2=O)c1 (configuration not stated) | -3 | -1 | -3 | 3 | 10 | 0
OCCN1CCN(c2nc(-c3ccccc3)c3cc(Cl)ccc3n2)CC1 | 9 | -43 | 19* | -6 | -5 | 18*
CN(Cc1ccccc1)c1nc(N)c([N+](=O)[O-])c(Nc2cccc(F)c2)n1 | 1 | 25 | -4 | -1 | -60 | 22*
Cc1ccc(NC2=CC(=O)CC(c3ccc(Cl)cc3)C2)cc1 (configuration not stated) | -6 | . | 2 | 4.7* | . | .
O=C1[O][Bi][O]c2ccccc21 | . | -19 | . | . | . | .
Cc1c(Cl)cccc1NC(=S)N1CCN(Cc2ccc3c(c2)OCO3)CC1 | 8 | . | -2 | 0 | . | .

Screening results as filed in PubChem.
